In a collection of fitness landscapes (doi:10.1126/science.1257360):
Whole data set: some 140,000 sequences, median “enrichment ratio after two sorts for PhoP signalling” near 0, cut for the highest 2% near 11. The sample holds the highest values, similar sequences and a random draw of the others, so the mix is not that of the screen.

B1: PhoQ; a variant is named by its letters at X, in order, P23837 (parent)
chain: MKKLLRLFFPLSLRVRFLLATAAVVLVLSLAYGMVALIGYSVSFDKTTFRLLRGESNLFYTLAKWENNKLHVELPENIDKQSPTMTLIYDENGQLLWAQRDVPWLMKMIQPDWLKSNGFHEIEADVNDTSLLLSGDHSIQQQLQEVREDDDDAEMTHSVAVNVYPATSRMPKLTIVVVDTIPVELKSSYMVWSWFIYVLSANLLLVIPLLWVAAWWSLRPIEALAKEVRELEEHNRELLNPATTRELTSLVRNLNRLLKSERERYDKYRTTLTDLTHSLKTPLXXLQXXLRSLRSEKMSVSDAEPVMLEQISRISQQIGYYLHRASMRGGTLLSRELHPVAPLLDNLTSALNKVYQRKGVNISLDISPEISFVGEQNDFVEVMGNVLDNACKYCLEFVEISARQTDEHLYIVVEDDGPGIPLSKREVIFDRGQRVDTLRPGQGVGLAVAREITEQYEGKIVAGESMLGGARMEVIFGRQHSAPKDE

Variants of: B1
Test: enrichment ratio after two sorts for PhoP signalling (ratio (wild type AVST 3.29)); higher = more functional
Conditions: with PhoP (E. coli)

Going from TSMW to TSMV, the enrichment ratio rises from ≤ 0.25 to 19.3.

Compared with TSMI, KSMI is lower in enrichment ratio: 23 for the first, ≤ 0.25 for the second.

Going from KSMV to FSMV, the enrichment ratio rises from ≤ 0.25 to 9.33.

RCKQ and VMWK cannot be ordered by enrichment ratio: ≤ 0.25 for the first, ≤ 0.25 for the second.

First: AQIM
Second: MGLC
The enrichment ratio of the first is lower: 2.44 for the first, 19.1 for the second.

Compared with MGFS, MGNS is lower in enrichment ratio: 2.82 for the first, ≤ 0.25 for the second.

First: MGFC
Second: MLWC
The enrichment ratio of the first is higher: 14.4 for the first, ≤ 0.25 for the second.

Compared with MGFA, MGDY is lower in enrichment ratio: 3.62 for the first, ≤ 0.25 for the second.

First: QRLC
Second: MGWC
The enrichment ratio of the first is lower: ≤ 0.25 for the first, 32.1 for the second.

IHNL and VPHV cannot be ordered by enrichment ratio: ≤ 0.25 for the first, ≤ 0.25 for the second.

QVMI and QDPG cannot be ordered by enrichment ratio: ≤ 0.25 for the first, ≤ 0.25 for the second.

LMRT and HNWM cannot be ordered by enrichment ratio: ≤ 0.25 for the first, ≤ 0.25 for the second.

Compared with PLAN, SLAN is higher in enrichment ratio: ≤ 0.25 for the first, 13.8 for the second.

First: SRAN
Second: SIWN
The enrichment ratio of the first is lower: ≤ 0.25 for the first, 4.21 for the second.

Compared with KYAN, TLAN is higher in enrichment ratio: ≤ 0.25 for the first, 12.5 for the second.

KSAN and SFAN cannot be ordered by enrichment ratio: ≤ 0.25 for the first, ≤ 0.25 for the second.

First: SSAN
Second: SIAN
The enrichment ratio of the first is lower: 12.6 for the first, 22.8 for the second.

NSAN and VLAN cannot be ordered by enrichment ratio: ≤ 0.25 for the first, ≤ 0.25 for the second.

AYNP and MNQS cannot be ordered by enrichment ratio: ≤ 0.25 for the first, ≤ 0.25 for the second.

First: QHYQ
Second: SAAN
The enrichment ratio of the first is lower: ≤ 0.25 for the first, 11.7 for the second.

KQAN and SAQN cannot be ordered by enrichment ratio: ≤ 0.25 for the first, ≤ 0.25 for the second.

First: IPYG
Second: MDSP
The enrichment ratio of the first is lower: ≤ 0.25 for the first, 1.12 for the second.

First: NDLM
Second: MTWY
The enrichment ratio of the first is lower: ≤ 0.25 for the first, 21.6 for the second.

MPWY and YTWY cannot be ordered by enrichment ratio: ≤ 0.25 for the first, ≤ 0.25 for the second.

Compared with YTWF, LTWY is higher in enrichment ratio: ≤ 0.25 for the first, 2.54 for the second.

Compared with TTWY, MTWF is lower in enrichment ratio: 14 for the first, 11.8 for the second.

Going from MMWF to MTWI, the enrichment ratio rises from ≤ 0.25 to 10.2.

REII and QNIY cannot be ordered by enrichment ratio: ≤ 0.25 for the first, ≤ 0.25 for the second.

RKGF and RLAG cannot be ordered by enrichment ratio: ≤ 0.25 for the first, ≤ 0.25 for the second.

LLSD and KHVD cannot be ordered by enrichment ratio: ≤ 0.25 for the first, ≤ 0.25 for the second.

WVTG and WRYK cannot be ordered by enrichment ratio: ≤ 0.25 for the first, ≤ 0.25 for the second.

DWAR and DQSP cannot be ordered by enrichment ratio: ≤ 0.25 for the first, ≤ 0.25 for the second.

HHVS and HLFA cannot be ordered by enrichment ratio: ≤ 0.25 for the first, ≤ 0.25 for the second.

KKAG and AKAG cannot be ordered by enrichment ratio: ≤ 0.25 for the first, ≤ 0.25 for the second.

First: AIAG
Second: TIFG
The enrichment ratio of the first is higher: 12.5 for the first, ≤ 0.25 for the second.

Going from TIAG to WIAG, the enrichment ratio falls from 21.3 to ≤ 0.25.

EQNT and MHNT cannot be ordered by enrichment ratio: ≤ 0.25 for the first, ≤ 0.25 for the second.

Compared with ITTY, TTQV is higher in enrichment ratio: ≤ 0.25 for the first, 16.2 for the second.

Going from TTMV to TTHV, the enrichment ratio falls from 28.9 to 14.6.

Compared with FVHV, FDHV is lower in enrichment ratio: 12.9 for the first, ≤ 0.25 for the second.

TTPV and YTQV cannot be ordered by enrichment ratio: ≤ 0.25 for the first, ≤ 0.25 for the second.

NVHV and YTHV cannot be ordered by enrichment ratio: ≤ 0.25 for the first, ≤ 0.25 for the second.

Compared with TTIV, FSHV is lower in enrichment ratio: 0.549 for the first, ≤ 0.25 for the second.

Compared with STQV, SKAG is lower in enrichment ratio: 2.63 for the first, ≤ 0.25 for the second.

Compared with TMDC, CSSV is higher in enrichment ratio: ≤ 0.25 for the first, 0.253 for the second.

LKSK and QYAS cannot be ordered by enrichment ratio: ≤ 0.25 for the first, ≤ 0.25 for the second.

DYQS and HVFV cannot be ordered by enrichment ratio: ≤ 0.25 for the first, ≤ 0.25 for the second.

VSIQ and GGHV cannot be ordered by enrichment ratio: ≤ 0.25 for the first, ≤ 0.25 for the second.

With RGHV the enrichment ratio was ≤ 0.25.
